# Measurements from PubChem BioAssay AID1159580 (chemical genetic matrix, 2015).
# The whole screen tested about 5,500 compounds, of which about 2,000 (36%) were called active. Roughly 18% stayed inconclusive and do not appear here. Some of the results follow. A number with no mark means an inactive call. No stated cut-off is given here; in the data, active means normalized growth mostly below about 0.91 (no sharp cut-off); inconclusive means no clear call, values can overlap the other calls; inactive means mostly above about 0.92.
# Assay: chemical genetic growth profiling, strain panel (AID 1159580);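 further: tested at 20 µM; growth read once vehicle control cultures reached saturation at 30 °C; 1 = growth at the plate median or of vehicle wells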
# Conditions: growth OD
# [1] = S. cerevisiae deletion strains, locus YAL013W, strain DEP1, stronger effect = lower value
# [2] = S. cerevisiae deletion strains, locus YBR229C, strain ROT2, stronger effect = lower value
# [3] = S. cerevisiae deletion strains, locus YCL061C, strain MRC1, stronger effect = lower value
# [4] = S. cerevisiae deletion strains, locus YDL101C, strain DUN1, stronger effect = lower value
# [5] = S. cerevisiae deletion strains, locus YDL134C, strain PPH21, stronger effect = lower value
# [6] = S. cerevisiae deletion strains, locus YDR150W, strain NUM1, stronger effect = lower value
# [7] = S. cerevisiae deletion strains, locus YEL061C, strain CIN8, stronger effect = lower value
# [8] = S. cerevisiae deletion strains, locus YGR078C, strain PAC10, stronger effect = lower value
# [9] = S. cerevisiae deletion strains, locus YHR030C, strain SLT2, stronger effect = lower value
# [10] = S. cerevisiae deletion strains, locus YHR087W, strain rtc3, stronger effect = lower value
# [11] = S. cerevisiae deletion strains, locus YJR043C, strain POL32, stronger effect = lower value
# [12] = S. cerevisiae deletion strains, locus YJR075W, strain HOC1, stronger effect = lower value
# [13] = S. cerevisiae deletion strains, locus YKL190W, strain CNB1, stronger effect = lower value
# [14] = S. cerevisiae deletion strains, locus YLR039C, strain RIC1, stronger effect = lower value
# [15] = S. cerevisiae deletion strains, locus YLR058C, strain SHM2 (second series), stronger effect = lower value
# [16] = S. cerevisiae deletion strains, locus YLR085C, strain ARP6, stronger effect = lower value
# [17] = S. cerevisiae deletion strains, locus YLR262C, strain YPT6, stronger effect = lower value
# [18] = S. cerevisiae deletion strains, locus YML094W, strain GIM5, stronger effect = lower value
# [19] = S. cerevisiae deletion strains, locus YMR219W, strain ESC1, stronger effect = lower value
# [20] = S. cerevisiae deletion strains, locus YMR263W, strain SAP30, stronger effect = lower value
# [21] = S. cerevisiae deletion strains, locus YMR307W, strain GAS1, stronger effect = lower value
# [22] = S. cerevisiae deletion strains, locus YNL153C, strain GIM3, stronger effect = lower value
# [23] = S. cerevisiae deletion strains, locus YNL298W, strain CLA4 (second series), stronger effect = lower value
# [24] = S. cerevisiae deletion strains, locus YNL322C, strain KRE1, stronger effect = lower value
# [25] = S. cerevisiae deletion strains, locus YNR030W, strain Alg12, stronger effect = lower value
# [26] = S. cerevisiae deletion strains, locus YOL006C, strain TOP1, stronger effect = lower value
# [27] = S. cerevisiae deletion strains, locus YPL055C, strain LGE1, stronger effect = lower value
# [28] = S. cerevisiae deletion strains, locus YPL241C, strain CIN2, stronger effect = lower value
# [29] = S. cerevisiae deletion strains, locus YPR135W, strain CTF4, stronger effect = lower value
# [30] = S. cerevisiae strains, strain wild type, stronger effect = lower value
# [31] = S. cerevisiae deletion strains, locus YNL128W, strain TEP1, stronger effect = lower value
structure (smiles),measurement,setting,value
Cn1c(SCc2ccccc2)nnc1-c1ccc2ncccc2c1,normalized growth,[1],1
same,normalized growth,[2],0.997
same,normalized growth,[3],1.01
same,normalized growth,[4],0.986
same,normalized growth,[5],1.01
same,normalized growth,[6],0.902
same,normalized growth,[7],0.987
same,normalized growth,[8],1
same,normalized growth,[9],1.18
same,normalized growth,[10],0.999
same,normalized growth,[11],0.997
same,normalized growth,[12],0.991
same,normalized growth,[13],0.994
same,normalized growth,[14],1.1
same,normalized growth,[15],0.997
same,normalized growth,[16],1.05
same,normalized growth,[17],1.1
same,normalized growth,[18],1.01
same,normalized growth,[19],0.999
same,normalized growth,[20],0.989
same,normalized growth,[21],1.41 [resistant] (active)
same,normalized growth,[22],0.997
same,normalized growth,[23],1.07
same,normalized growth,[24],0.992
same,normalized growth,[25],1.02
same,normalized growth,[26],1.01
same,normalized growth,[27],0.99
same,normalized growth,[28],1.02
same,normalized growth,[29],1.08
Cn1c(SCC(=O)N2CCOCC2)nnc1-c1ccc2ncccc2c1,normalized growth,[1],0.996
same,normalized growth,[2],1.01
same,normalized growth,[3],1.02
same,normalized growth,[4],1.03
same,normalized growth,[5],0.963
same,normalized growth,[6],0.929
same,normalized growth,[7],1.03
same,normalized growth,[8],1.02
same,normalized growth,[9],1.08
same,normalized growth,[10],1.01
same,normalized growth,[11],1.01
same,normalized growth,[12],1.03
same,normalized growth,[14],0.971
same,normalized growth,[15],0.995
same,normalized growth,[16],1.1
same,normalized growth,[17],0.942
same,normalized growth,[18],1.06
same,normalized growth,[19],1
same,normalized growth,[20],1
same,normalized growth,[22],1
same,normalized growth,[23],1.03
same,normalized growth,[24],0.992
same,normalized growth,[25],1.03
same,normalized growth,[26],1.03
same,normalized growth,[27],1.04
same,normalized growth,[28],1.05
same,normalized growth,[29],1.03
same,normalized growth,[30],0.984
CCOC(=O)C1=C(O)C(=O)N(Cc2ccccc2)C1,normalized growth,[1],1.02
same,normalized growth,"S. cerevisiae deletion strains, locus YBR021W, strain FUR4, stronger effect = lower value",1.02
same,normalized growth,[2],1
same,normalized growth,"S. cerevisiae deletion strains, locus YCL029C, strain bik1, stronger effect = lower value",1.01
same,normalized growth,"S. cerevisiae deletion strains, locus YDL035C, strain GPR1, stronger effect = lower value",1.01
same,normalized growth,"S. cerevisiae deletion strains, locus YDL074C, strain BRE1, stronger effect = lower value",1
same,normalized growth,[4],1.01
same,normalized growth,[5],1
same,normalized growth,"S. cerevisiae deletion strains, locus YDL185W, strain tfp1, stronger effect = lower value",1.02
same,normalized growth,"S. cerevisiae deletion strains, locus YDL192W, strain arf1, stronger effect = lower value",1.01
same,normalized growth,"S. cerevisiae deletion strains, locus YDR101C, strain arx1, stronger effect = lower value",1
same,normalized growth,[6],1.01
same,normalized growth,"S. cerevisiae deletion strains, locus YDR162C, strain NBP2, stronger effect = lower value",0.995
same,normalized growth,"S. cerevisiae deletion strains, locus YDR318W, strain mcm21, stronger effect = lower value",1.02
same,normalized growth,"S. cerevisiae deletion strains, locus YDR388W, stronger effect = lower value",1
same,normalized growth,"S. cerevisiae deletion strains, locus YDR502C, strain sam2, stronger effect = lower value",0.994
same,normalized growth,[7],1.01
same,normalized growth,"S. cerevisiae deletion strains, locus YER110C, stronger effect = lower value",1.02
same,normalized growth,"S. cerevisiae deletion strains, locus YER155C, strain BEM2, stronger effect = lower value",1
same,normalized growth,"S. cerevisiae deletion strains, locus YER167W, strain BCK2, stronger effect = lower value",1.03
same,normalized growth,"S. cerevisiae deletion strains, locus YGL078C, strain dbp3, stronger effect = lower value",1
same,normalized growth,"S. cerevisiae deletion strains, locus YGL086W, strain mad1, stronger effect = lower value",1.02
same,normalized growth,"S. cerevisiae deletion strains, locus YGL248W, strain PDE1, stronger effect = lower value",1.01
same,normalized growth,[8],1.01
same,normalized growth,"S. cerevisiae deletion strains, locus YGR135W, strain pre9, stronger effect = lower value",0.987
same,normalized growth,"S. cerevisiae deletion strains, locus YGR229C, strain SMI1, stronger effect = lower value",1
same,normalized growth,"S. cerevisiae deletion strains, locus YGR252W, strain gcn5, stronger effect = lower value",1.02
same,normalized growth,[9],1.01
same,normalized growth,"S. cerevisiae deletion strains, locus YHR079C, strain IRE1 (second series), stronger effect = lower value",1.02
same,normalized growth,"S. cerevisiae deletion strains, locus YHR094C, strain hxt1, stronger effect = lower value",1.01
same,normalized growth,"S. cerevisiae deletion strains, locus YHR129C, strain ARP1, stronger effect = lower value",1.02
same,normalized growth,"S. cerevisiae deletion strains, locus YHR200W, strain rpn10, stronger effect = lower value",1.01
same,normalized growth,"S. cerevisiae deletion strains, locus YIL066C, strain RNR3, stronger effect = lower value",1
same,normalized growth,"S. cerevisiae deletion strains, locus YIL073C, strain SPO22, stronger effect = lower value",1.1
same,normalized growth,"S. cerevisiae deletion strains, locus YIL125W, strain kgd1, stronger effect = lower value",1
same,normalized growth,"S. cerevisiae deletion strains, locus YIR030C, strain dcg1, stronger effect = lower value",1.01
same,normalized growth,"S. cerevisiae deletion strains, locus YJL095W, strain BCK1, stronger effect = lower value",1.01
same,normalized growth,"S. cerevisiae deletion strains, locus YJL134W, strain LCB3, stronger effect = lower value",1.01
same,normalized growth,"S. cerevisiae deletion strains, locus YJL168C, strain set2, stronger effect = lower value",1.01
same,normalized growth,"S. cerevisiae deletion strains, locus YJL187C, strain SWE1 (second series), stronger effect = lower value",1.01
same,normalized growth,[11],1.04
same,normalized growth,[12],0.997
same,normalized growth,"S. cerevisiae deletion strains, locus YKL009W, strain mrt4, stronger effect = lower value",1.03
same,normalized growth,"S. cerevisiae deletion strains, locus YKL068W, stronger effect = lower value",1
same,normalized growth,"S. cerevisiae deletion strains, locus YKL085W, strain MDH1 (second series), stronger effect = lower value",1.02
same,normalized growth,"S. cerevisiae deletion strains, locus YKL085W, strain MDH1, stronger effect = lower value",1.02
same,normalized growth,[13],1.01
same,normalized growth,"S. cerevisiae deletion strains, locus YKR001C, strain vps1, stronger effect = lower value",1.01
same,normalized growth,[14],1.05
same,normalized growth,"S. cerevisiae deletion strains, locus YLR058C, strain SHM2, stronger effect = lower value",1.02
same,normalized growth,"S. cerevisiae deletion strains, locus YLR102C, strain apc9, stronger effect = lower value",1.01
same,normalized growth,[17],0.993
same,normalized growth,"S. cerevisiae deletion strains, locus YLR268W, strain sec22, stronger effect = lower value",0.982
same,normalized growth,"S. cerevisiae deletion strains, locus YLR330W, strain CHS5, stronger effect = lower value",1.01
same,normalized growth,"S. cerevisiae deletion strains, locus YLR342W, strain FKS1 (second series), stronger effect = lower value",1.09
same,normalized growth,"S. cerevisiae deletion strains, locus YLR371W, strain rom2, stronger effect = lower value",1.01
same,normalized growth,"S. cerevisiae deletion strains, locus YLR418C, strain cdc73, stronger effect = lower value",0.977
same,normalized growth,"S. cerevisiae deletion strains, locus YML016C, strain PPZ1, stronger effect = lower value",1
same,normalized growth,"S. cerevisiae deletion strains, locus YML032C, strain rad52, stronger effect = lower value",1.03
same,normalized growth,"S. cerevisiae deletion strains, locus YML124C, strain tub3, stronger effect = lower value",1.01
same,normalized growth,"S. cerevisiae deletion strains, locus YMR078C, strain ctf18, stronger effect = lower value",1.02
same,normalized growth,"S. cerevisiae deletion strains, locus YMR223W, strain ubp8, stronger effect = lower value",1.03
same,normalized growth,[20],0.999
same,normalized growth,[21],1.03
same,normalized growth,"S. cerevisiae deletion strains, locus YNL067W, strain RPL9B, stronger effect = lower value",0.99
same,normalized growth,[31],0.985
same,normalized growth,[22],0.994
same,normalized growth,"S. cerevisiae deletion strains, locus YNL233W, strain BNI4, stronger effect = lower value",1.01
same,normalized growth,"S. cerevisiae deletion strains, locus YNL250W, strain rad50, stronger effect = lower value",1
same,normalized growth,"S. cerevisiae deletion strains, locus YNL271C, strain bni1, stronger effect = lower value",1.01
same,normalized growth,"S. cerevisiae deletion strains, locus YNL298W, strain CLA4, stronger effect = lower value",1
same,normalized growth,"S. cerevisiae deletion strains, locus YNL307C, strain MCK1, stronger effect = lower value",1.02
same,normalized growth,[24],0.996
same,normalized growth,"S. cerevisiae deletion strains, locus YNR052C, strain pop2, stronger effect = lower value",1.02
same,normalized growth,[26],1.01
same,normalized growth,"S. cerevisiae deletion strains, locus YOL012C, strain htz1",0.868
same,normalized growth,"S. cerevisiae deletion strains, locus YOL147C, strain pex11, stronger effect = lower value",1.01
same,normalized growth,"S. cerevisiae deletion strains, locus YOR061W, strain CKA2, stronger effect = lower value",1.01
same,normalized growth,"S. cerevisiae deletion strains, locus YOR069W, strain VPS5, stronger effect = lower value",1.01
same,normalized growth,"S. cerevisiae deletion strains, locus YOR136W, strain idh2, stronger effect = lower value",1.02
same,normalized growth,"S. cerevisiae deletion strains, locus YOR144C, strain elg1, stronger effect = lower value",1
same,normalized growth,"S. cerevisiae deletion strains, locus YOR184W, strain ser1, stronger effect = lower value",1.04
same,normalized growth,"S. cerevisiae deletion strains, locus YOR316C, strain cot1, stronger effect = lower value",1.01
same,normalized growth,[27],0.969
same,normalized growth,[28],1
same,normalized growth,"S. cerevisiae deletion strains, locus YPR119W, strain clb2, stronger effect = lower value",1
same,normalized growth,"S. cerevisiae deletion strains, locus YPR141C, strain kar3, stronger effect = lower value",1
same,normalized growth,"S. cerevisiae deletion strains, locus YPR163C, strain tif3, stronger effect = lower value",1.01
same,normalized growth,"S. cerevisiae deletion strains, locus YPR167C, strain met16, stronger effect = lower value",1.01
same,normalized growth,"S. cerevisiae deletion strains, strain wtn01, stronger effect = lower value",1
same,normalized growth,[30],1.01
CCOC(=O)c1cnc2n(c1=O)CCS2,normalized growth,[1],1.02
same,normalized growth,[2],0.997
same,normalized growth,[4],1.05
same,normalized growth,[6],0.965
same,normalized growth,[7],1.04
same,normalized growth,[8],1.04
same,normalized growth,[9],1.1
same,normalized growth,[10],1.02
same,normalized growth,[11],0.999
same,normalized growth,[12],1.01
same,normalized growth,[13],0.996
same,normalized growth,[14],0.99
same,normalized growth,[15],0.995
same,normalized growth,[16],1.06
same,normalized growth,[17],0.996
same,normalized growth,[18],1.13 [resistant] (active)
same,normalized growth,[19],0.999
same,normalized growth,[20],1
same,normalized growth,[31],0.997
same,normalized growth,[22],1.02
same,normalized growth,[23],1.03
same,normalized growth,[24],1.01
same,normalized growth,[25],1.08
same,normalized growth,[26],1.07
same,normalized growth,[27],0.987
same,normalized growth,[28],1.01
same,normalized growth,[29],1.12
same,normalized growth,[30],0.975
